Measurements reported in the antibiotic and cytotoxicity screens of Wong et al. (2023).
The whole screen tested about 39,000 compounds, of which about 3,300 (8.5%) were called active. This is one part of a sample in which actives are shown more often than they occur.

Each molecule was assayed on HepG2 (assay: cytotoxicity call (relative viability < 0.9)). Conditions: 10 µM.

Compound	cytotoxicity call
C[C@@H]1CN([C@H](C)CO)C(=O)c2cc(NS(=O)(=O)c3ccc(F)cc3)ccc2O[C@H]1CN(C)S(=O)(=O)c1ccc(F)cc1	inactive
C[C@H](CO)N1C[C@H](C)[C@@H](CN(C)Cc2ccc(Cl)c(Cl)c2)Oc2c(NS(=O)(=O)c3ccc(Cl)cc3)cccc2C1=O	inactive
C[C@@H]1CCCCO[C@@H](CN(C)C(=O)NC2CCCCC2)[C@@H](C)CN([C@H](C)CO)C(=O)c2cc(NC(=O)c3ccccc3)ccc2O1	inactive
CN(Cn1[nH]c(=O)ccc1=O)c1ccccc1	inactive
CC(=O)N(C)C[C@H]1Oc2ncc(C#C[C@H](C)O)cc2C(=O)N([C@@H](C)CO)C[C@H]1C	inactive
C[C@@H]1CCCCO[C@H](CN(C)S(=O)(=O)c2ccc(Cl)cc2)[C@@H](C)CN([C@@H](C)CO)C(=O)c2cc(NS(=O)(=O)c3cccs3)ccc2O1	inactive
Cc1noc(C)c1S(=O)(=O)Nc1ccc2c(c1)CC(=O)N([C@H](C)CO)C[C@@H](C)[C@H](CN(C)Cc1ccc3c(c1)OCO3)O2	inactive
COc1ccc(CN(C)C[C@H]2OCCCC[C@@H](C)Oc3ccc(NC(=O)C4CCCCC4)cc3C(=O)N([C@@H](C)CO)C[C@@H]2C)cc1	inactive
O=C(Nc1ccc(Cl)cc1C(=O)c1ccc(Cl)cc1)c1cc(Br)ccc1NS(=O)(=O)c1ccc(Cl)cc1	active
C[C@@H]1CN([C@@H](C)CO)C(=O)Cc2cc(NC(=O)Nc3ccc(F)cc3)ccc2O[C@@H]1CN(C)Cc1ccc(Oc2ccccc2)cc1	inactive
C[C@H](CO)N1C[C@H](C)[C@H](CN(C)S(=O)(=O)c2ccc(F)cc2)OCCCC[C@H](C)Oc2ccc(NC(=O)NC3CCCCC3)cc2C1=O	active
C[C@@H]1CN([C@H](C)CO)C(=O)c2cc(NS(C)(=O)=O)ccc2O[C@H]1CN(C)C(=O)Nc1ccc2c(c1)OCO2	inactive
COc1ccc2c3c(ccc2c1)-c1[nH]c2ccccc2c1CC3	inactive
COc1ccc(S(=O)(=O)N(C)C[C@H]2OCCCC[C@H](C)Oc3ccc(NC(=O)C4CCCCC4)cc3C(=O)N([C@@H](C)CO)C[C@H]2C)cc1	inactive
CCOC(=O)/C=C/C(=O)N1CCC=CC1=O	active
COC(=O)c1c(C(=O)OC)c2n(c(=O)c1-c1ccccc1)[C@@H]1c3ccccc3O[C@@](COCc3ccc(OC)cc3)([C@@H]1CO[Si](C)(C)C(C)(C)C)N2C	inactive
Cc1noc(C)c1S(=O)(=O)Nc1ccc2c(c1)C(=O)N([C@H](C)CO)C[C@H](C)[C@H](CN(C)S(=O)(=O)c1ccccc1)O2	inactive
C[C@@H]1CN([C@@H](C)CO)C(=O)c2cccc(NC(=O)C3CCCCC3)c2O[C@H]1CN(C)S(=O)(=O)c1cn(C)cn1	inactive
O=C(O)CC(O)(CC(=O)O)C(=O)O [listing 1 of 2 here]	inactive
C[C@H]1CN([C@@H](C)CO)C(=O)Cc2cc(NS(=O)(=O)c3ccc(Cl)cc3)ccc2O[C@H]1CN(C)Cc1ccc(-c2ccccc2)cc1	active
C[C@@H]1CN([C@@H](C)CO)C(=O)c2cc(NC(=O)CCC(F)(F)F)ccc2O[C@@H](C)CCCCO[C@H]1CN(C)Cc1ccc(C(=O)O)cc1	inactive
Nc1ncnc(NC[C@H]2CCCO2)c1[N+](=O)[O-]	inactive

Compound	cytotoxicity call
O=C(O)CC(O)(CC(=O)O)C(=O)O [listing 2 of 2 here]	inactive
COc1ccc2c(c1)OCC(Cc1ccc(OC)c(OC)c1)C2=O (centres undefined)	active
C[C@H](O)C#Cc1ccc2c(c1)O[C@H](CN(C)C(=O)Cc1ccccn1)[C@@H](C)CN([C@H](C)CO)S2(=O)=O	inactive
COc1ccc(S(=O)(=O)N(C)C[C@@H]2OCCCC[C@@H](C)Oc3ccc(NS(C)(=O)=O)cc3C(=O)N([C@H](C)CO)C[C@H]2C)cc1	inactive
C[C@@H]1CN([C@H](C)CO)C(=O)c2cc(NS(=O)(=O)c3cccs3)ccc2O[C@@H]1CN(C)Cc1ccncc1	inactive
O=C(CN1CCOCC1)NCC[C@H]1CC[C@@H](NC(=O)Cc2ccccn2)[C@@H](CO)O1	inactive
C[C@H](CO)N1C[C@H](C)[C@H](CN(C)C(=O)Nc2ccc(C(F)(F)F)cc2)Oc2ccc(NC(=O)Nc3ccccc3)cc2CC1=O	inactive
C[C@@H]1CCCCO[C@@H](CN(C)C(=O)C2CCCCC2)[C@H](C)CN([C@@H](C)CO)C(=O)c2cc(NS(=O)(=O)c3ccc(F)cc3)ccc2O1	inactive
CS(=O)(=O)CCNCc1nc(-c2ccc3ncnc(Nc4ccc(OCc5cccc(F)c5)c(Cl)c4)c3c2)cs1	inactive
C[C@H]1CCCCO[C@@H](CN(C)C(=O)Nc2ccc(F)cc2)[C@@H](C)CN([C@@H](C)CO)C(=O)c2cc(NC(=O)Nc3ccc(C(F)(F)F)cc3)ccc2O1	inactive
Cc1nc(N)c(C(=O)O)nc1C	inactive
CC(=O)N[C@H]1[C@@H](OCc2ccccc2)O[C@H](C(=O)O)[C@@H](OC(C)=O)[C@@H]1OC(C)=O	inactive
CC12CCC(O)CC1=CCC1C2CCC2(C)C(c3cccnc3)=CCC12 (centres undefined)	inactive
Cc1ccc(S(=O)(=O)N(C)C[C@H]2OCCCC[C@H](C)Oc3ccc(NC(=O)Nc4ccccc4)cc3C(=O)N([C@@H](C)CO)C[C@@H]2C)cc1	inactive
COc1ccc(S(=O)(=O)Nc2cccc3c2O[C@H](CN(C)Cc2ccc(-c4ccccc4)cc2)[C@H](C)CN([C@H](C)CO)C3=O)cc1	inactive
C[C@H](CO)N1C[C@H](C)[C@H](CN(C)C(=O)C2CCCCC2)OCCCC[C@H](C)Oc2ccc(NC(=O)Nc3ccc(F)cc3)cc2C1=O	inactive
COc1ccc(NC(=O)Nc2ccc3c(c2)C(=O)N([C@@H](C)CO)C[C@@H](C)[C@H](CN(C)Cc2ccc4c(c2)OCO4)OCCCC[C@@H](C)O3)cc1	inactive
Cc1noc(C)c1NC(=O)Nc1ccc2c(c1)C(=O)N([C@H](C)CO)C[C@H](C)[C@H](CN(C)S(=O)(=O)c1ccc(Cl)cc1)OCCCC[C@@H](C)O2	inactive
COc1ccc(COC[C@]23NC(=S)N[C@H](c4ccccc4O2)[C@@H]3CO[Si](C)(C)C(C)(C)C)cc1	inactive
Cc1n[nH]c(=O)[nH]c1=O	inactive
C[C@@H]1CN([C@@H](C)CO)C(=O)c2cc(NC(=O)Nc3ccc4c(c3)OCO4)ccc2O[C@@H]1CN(C)Cc1ccc(Oc2ccccc2)cc1	active
Cc1noc(C)c1NC(=O)Nc1ccc2c(c1)C(=O)N([C@H](C)CO)C[C@H](C)[C@@H](CN(C)C(=O)Nc1ccccc1)OCCCC[C@@H](C)O2	inactive
